The text below walks through data of PubChem BioAssay (NCI).

Common to all, as to assay: NCI-60 one-dose screen, 48 h (100 = growth as untreated, 0 = no growth, -100 = all killed)
What all share (conditions): 10 µM unless noted

The subject of experiment [1] is SK-MEL-2 melanoma.
Experiment [2] deals with EKVX NSCLC.
Experiment [3] deals with SN12C renal.
The test system of experiment [4] is UO-31 renal.
Experiment [5] deals with TK-10 renal.
Experiment [6] deals with ACHN renal.
The subject of experiment [7] is CAKI-1 renal.
Experiment [8] has as its system A498 renal.
The subject of experiment [9] is CCRF-CEM leukemia.
Experiment [10] has as its system MOLT-4 leukemia.
Experiment [11] deals with SR leukemia.
Experiment [12] relates to RPMI-8226 leukemia.
Experiment [13] has as its system OVCAR-8 ovarian.
Experiment [14] concerns OVCAR-5 ovarian.
In experiment [15] the test system is OVCAR-4 ovarian.
For experiment [16], the system named is SK-OV-3 ovarian.
Experiment [17] has as its system IGROV1 ovarian.
For experiment [18], the system named is OVCAR-3 ovarian.
Experiment [19] has as its system HS 578T breast.
Experiment [20] deals with NCI/ADR-RES ovarian.

Compounds without any hit were thinned out: in the full panel of roughly 83,000, 20% have a hit.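 Percent growth is the endpoint: 0 to 100 indicates growth inhibition (40 means 60% inhibition), 0 means no net growth, and negative values indicate cell death.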 Unmarked numbers belong to inactive results. Activity calls are given as the source filed them. Rule for the calls: active = growth percent below 10; inactive = the rest.

For `CC(C)Cn1cnc2c(=O)[nH]c(N)nc21`, the growth in experiment [1] is 87.9%; in [2], 101%; in experiment [3], 98.9%; in experiment [4] it was 94.4%; in [5] it was 88.6%; in experiment [6], 106%. Moreover, the growth in [7] is 95.4%; in [8] it was 94.1%; in experiment [9], 107%; in experiment [10], 92.4%; in experiment [11], 90.3%; in experiment [12] it was 104%. Moreover, the growth in [13] was 97%; in experiment [14] it was 110%; in experiment [15], 103%; in [16], 78%; in experiment [17] it was 104%; in experiment [18] it was 109%. For the same compound, the growth in experiment [19] was 106%; in [20], 105%.

With `CCCCCOC(=O)c1c(C)[nH]c(/C=C2\N=C(c3ccc[nH]3)C=C2OC)c1C`, the growth was -71.2% (active) in [1]; 12.5% in experiment [2]; 3.4% (active) in experiment [3]; -69.6% (active) in experiment [4]; 4.49% (active) in experiment [5]; -72.3% (active) in experiment [6]. Moreover, the growth was -17.3% (active) in [7]; -21% (active) in experiment [8]; -13.2% (active) in experiment [9]; 9.58% (active) in experiment [10]; -30% (active) in [11]; -43.6% (active) in experiment [12]. The growth is 7.42% (active) in [13]; -47.1% (active) in experiment [14]; -7.23% (active) in [15]; 8.75% (active) in [16]; -14.1% (active) in experiment [17]; -52.4% (active) in experiment [18]. Further, the growth in [19] is -23.5% (active); in [20], 5.69% (active).

For the compound `COc1ccc(/C=C/C(=O)c2ccc(Nc3ccnc4cc(Cl)ccc34)cc2)cc1`, the growth was 64.1% in experiment [1]; 85.8% in experiment [2]; 97.8% in [3]; 90% in experiment [4]; 141% in experiment [5]; 98.8% in [6]. Moreover, the growth in experiment [7] is 85.1%; in [8] it was 115%; in experiment [9], -52.1% (active); in [10], 22.9%; in experiment [11] it was -72.4% (active); in [12] it was -32% (active). Besides, the growth is 97.9% in [13]; 89.2% in experiment [14]; 96.6% in [15]; 111% in [16]; 93.7% in [17]; 118% in experiment [18]. Further, the growth is 106% in experiment [19] and 83.6% in experiment [20].

`COc1ccc(OC)c(Nc2nnc(-c3ccc(O)c(OC)c3)o2)c1`: the growth is 96.3% in [1]; 82.5% in experiment [2]; 34% in experiment [3]; 20.3% in [4]; 14.8% in experiment [5]; 37.9% in experiment [6]. For the same compound, the growth in [7] was 30.4%; in [8] it was 6.18% (active); in experiment [9], 88.6%; in [10] it was 60.8%; in experiment [11], 52.4%; in [12] it was 75%. In addition, the growth in [13] is 83.6%; in experiment [14], 70%; in [15] it was 63.1%; in experiment [16], 53.4%; in experiment [17] it was 19.9%; in [18], 70.6%. In addition, the growth in experiment [19] was 39.6%; in [20] it was 68.7%.

Consider `O=C(c1ccccc1)c1ccc(C2CCCCC2)cc1`, for which the growth in [1] was 110%; in experiment [2], 81.9%; in experiment [3] it was 90.7%; in experiment [4], 98.2%; in [5] it was 81.5%; in experiment [6], 97.1%. Also, the growth in experiment [7] is 82.2%; in experiment [8], 77.9%; in experiment [9], 96.2%; in experiment [10] it was 104%; in experiment [11], 107%; in [12], 95.6%. Also, the growth in [13] was 97.8%; in experiment [14], 95.4%; in [15], 95.2%; in experiment [16], 91.6%; in [17] it was 100%; in experiment [18], 98.7%. Also, the values for the growth in experiment [19] and in [20] were 103% and 99.7%, respectively.

In the case of `CCCCNC(=O)CC1=C(C)/C(=C/c2[nH]c(-c3ccc[nH]3)cc2OC)N=C1C`, the growth in [1] was 22.1%; in experiment [2], 36.4%; in experiment [3], 35.3%; in experiment [4], -5.12% (active); in experiment [5] it was 33.5%; in [6], 13.7%. Further, the growth in experiment [7] was 4.74% (active); in experiment [8], 3.74% (active); in [9] it was 27.2%; in experiment [10], 7.6% (active); in experiment [11], -16.8% (active); in experiment [12], 39.2%. Moreover, the growth in [13] is 20.5%; in experiment [14] it was 50.2%; in experiment [15] it was 39.7%; in experiment [16], 51.7%; in experiment [17], 49.2%; in experiment [18], 24.4%. The growth is 43.1% in experiment [19] and 30.1% in experiment [20].

As to `CC(=O)N1N=C(c2ccc(C(F)(F)F)c(F)c2)CC1c1[nH]c(C)c(C(=O)NCC(F)(F)F)c1C` (stereo not given), the growth was 106% in experiment [1]; 88.4% in [2]; 50.1% in experiment [3]; 26% in experiment [4]; 68.5% in experiment [5]; 18.7% in experiment [6]. The growth was 58.7% in [7]; 54.9% in [8]; 90% in experiment [9]; 82.6% in [10]; 86.9% in experiment [11]; 90.7% in experiment [12]. The growth was 41.9% in experiment [13]; 79.3% in [14]; 13.6% in [15]; 75.2% in experiment [16]; 69.5% in experiment [17]; 68.3% in [18]. In addition, the growth in experiment [19] was 31.8%; in experiment [20] it was 78.5%.

Consider `CC(O)(c1ccccc1)C(c1ccccc1)C1CCCCN1` (stereo not given), for which the growth in experiment [1] is 117%; in experiment [2], 104%; in [3] it was 93.1%; in [4], 93.5%; in experiment [5] it was 102%; in experiment [6] it was 107%. The growth in [7] was 102%; in [8], 106%; in experiment [9] it was 101%; in [10], 99.7%; in experiment [11] it was 101%; in experiment [12] it was 102%. Also, the growth was 101% in experiment [13]; 113% in experiment [14]; 97.9% in [15]; 113% in experiment [16]; 80.5% in experiment [17]; 105% in [18]. Also, the growth in experiment [19] is 107%; in experiment [20], 105%.
